Growth data for 26 compounds are collected here from PubChem BioAssay (NCI).

The structures appear in SMILES notation. This is part of a sample that, as a whole, favours compounds with a hit. Of some 83,000 tested, about 20% had one in any assay.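 Negative percent growth values reflect cell death: -40 means 40% of the cells present at the start died, and -100 means all died.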 Values without a mark were called inactive. Activity calls are given as the source filed them. Rule for the calls: active = growth percent below 10; inactive = the rest.

The experiment has as its system MDA-MB-468 breast. Nature of the experiment: NCI-60 one-dose screen, 48 h (100 = growth as untreated, 0 = no growth, -100 = all killed). The conditions noted are these: 10 µM unless noted.
On to `COc1ccc2c(c1)C=CC1(O2)Oc2ccc(OC)cc2C=C1C` (stereo unspecified), for which the growth was 47.3%.

`c1ccc(-c2nc(Nc3ccc(-c4nc5ccccc5[nH]4)cc3)nc(N3CCOCC3)n2)cc1`: the growth is -62.7% (active). Then `N[C@H]1CCC[C@@H]1NCCCCN1C(=O)c2cccc3cccc(c23)C1=O`, with 50.4%. As for `COc1ccc2c(c1)C(Br)=C(CCO)C2c1ccccc1` (stereo unspecified), the growth was -40.2% (active). Then `Cc1cccc(C[C@H](NC(=O)Nc2ccc(Cl)cc2F)C(=O)N[C@@H]2C(=O)N3C[C@H](OC(=O)CCN(C)C)C[C@H]3C(=O)N3CCCC[C@H]3C(=O)N[C@@H](C)C(=O)N3C[C@H](C)C[C@H]3C(=O)O[C@H]2C)c1`, with 9.39% (active); and `CC(=O)Nc1ccc2c(c1)Cc1c(F)cccc1-2`, with 8.46% (active); and `COc1cc(OC)c(C(=O)/C=C/c2cccc(OC(C)=O)c2)cc1CC=C(C)C`, with 58.3%. Then `Cn1cc([C@@H]2Nc3ccc4[nH]ncc4c3[C@H]3[C@H]4CCC(C4)[C@H]32)c(C(F)(F)F)n1`, with 53.4%; and `CCN(CC)CCCC(C)NCC(=O)NC(c1ccc2c(c1)OCO2)c1cc(Cl)c2cccnc2c1O` (stereo unspecified), with 16.6%. For `N=C(N)c1ccc(-c2ccc(-c3ccc4ccccc4c3)s2)cc1` the value was 101%. Regarding `CN(C)CCCn1c(=O)c2cc([N+](=O)[O-])ccc2c2cnc3[nH]ccc3c21`, the growth was 81.3%. For `N#CN1CC[C@H](C(=O)Nc2ncc(-c3ccccc3)s2)C1` the value was -49.9% (active); for `O=c1[nH]c(=S)[nH]c2nc[nH]c12`, 100%; for `CC1=C(C(=O)Nc2ccc(F)cc2)C(c2ccc(Cl)cc2)C2=C(CC(C)(C)CC2=O)N1` (stereo unspecified), 89.4%.

On to `COCCOC(=O)c1ccc(C(C)C)cc1`, for which the growth is 106%. Then `CC(=O)Oc1ccccc1C(=O)Nc1ccc(C(=O)/C=C/c2cccs2)cc1`, with 109%; and `CCN(CC)c1ccc(CNc2ccnc3ccccc23)cc1`, with 1.4% (active); and `C#C[C@]1(O)CC[C@H]2[C@@H]3CC=C4c5sc(C6CC6)nc5CC[C@]4(C)[C@H]3CC[C@@]21C`, with 68.4%.

`Cn1cc(-c2csc(-c3cn(CCOC(N)=O)c4ccccc34)n2)c2cccnc21`: the growth is 16.2%. Turning to `CC[C@@H](C(=O)[C@@H](C)[C@@H](O)[C@H](C)[C@@H]1O[C@@H]([C@@H](CC)C(=O)N(CC)CC)CC[C@@H]1C)C1O[C@]2(C=CC(=O)[C@]3(CC[C@@](C)([C@H]4CC[C@](O)(CC)[C@H](C)O4)O3)O2)[C@H](C)C[C@@H]1C` (stereo partly specified), the growth is -12.9% (active). As for `CCOC(=O)C1=C(C)N=C2Sc3ccccc3N2C1c1ccccc1` (stereo unspecified), the growth was 74.8%. Then `O=C(c1ccc(Cl)cc1Cl)N1c2ccccc2Sc2ccccc21`, with 51.4%. Then `Cc1ccc(NC(=O)c2cc(/C=C/C(=O)NO)cc(C(F)(F)F)c2)cc1Nc1nccc(-c2cccnc2)n1`, with -24.4% (active); and `CN(C)CCCC(C#N)c1ccccc1` (stereo unspecified), with 108%; and `COc1ccc(-c2nc3ccc(-c4nc5ccc(N6CCN(c7ccccc7)CC6)cc5[nH]4)cc3[nH]2)cc1OC`, with -46.1% (active). Then `Cc1cn(-c2cc(NC(=O)c3cccc(C#Cc4cccc5[nH]nc(N)c45)c3)cc(C(F)(F)F)c2)cn1`, with 67.7%.
